Rows were chosen to be rich in hits. Some 2.2% of all compounds tested hit in one or more screens of this group.
GLP-1R agonist: qHTS of GLP-1 Receptor Agonists; 380,000 compounds, 0.007% hits; HEK293 GLP-1R CRE-luciferase, luminescence, 4-6 h; cells express a hypersensitive GLP-1R form; Potency, µM (highest dose often 45.6 µM), inactives show at the top dose activation, actives largely listed as activators; AID 624172, 2012; also: potency is read from the fitted curve at half-maximal effect; % of control where 0% means no effect
Target sequence (P43220 whole entry, looked up): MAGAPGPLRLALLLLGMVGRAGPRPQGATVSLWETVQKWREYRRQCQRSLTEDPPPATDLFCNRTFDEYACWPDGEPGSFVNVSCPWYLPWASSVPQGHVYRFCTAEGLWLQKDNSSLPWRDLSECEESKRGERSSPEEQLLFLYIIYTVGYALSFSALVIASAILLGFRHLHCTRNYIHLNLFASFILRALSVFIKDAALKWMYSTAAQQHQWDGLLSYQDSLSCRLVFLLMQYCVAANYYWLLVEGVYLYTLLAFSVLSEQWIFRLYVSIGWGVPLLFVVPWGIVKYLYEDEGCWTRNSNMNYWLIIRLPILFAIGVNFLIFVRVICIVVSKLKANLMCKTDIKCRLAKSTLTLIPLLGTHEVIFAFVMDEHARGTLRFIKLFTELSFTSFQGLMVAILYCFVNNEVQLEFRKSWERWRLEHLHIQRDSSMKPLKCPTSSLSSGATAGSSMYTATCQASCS
GLP1R inv ag: qHTS of GLP-1 Receptor Inverse Agonists (Inhibition Mode) | Glucagon-like peptide 1 receptor (Homo sapiens), P43220 | HEK293 GLP-1R CRE-luciferase, luminescence, 24 h; GLP-1R form is constitutively active | Potency, µM (top dose mostly 38.3 µM), inactives show at the highest dose activity change, negative = inhibition, hits mostly inhibitors | 410,000 compounds, 1.6% hits; also: potency is read from the fitted curve at half-maximal effect; % is scaled to controls: 0 for no effect and ±100 for the full control effect; nearly all actives have a fitted effect of over 55% in size
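Constitutively active GLP-1R drives a cAMP-responsive luciferase in stably transfected HEK293 cells; test compounds are added after overnight (12 h) attachment and left 24 hr, and signal loss in luminescence marks inhibition.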
uPA surface inh: qHTS for Inhibitors of Cell Surface uPA Generation | cell surface uPA generation assay, qHTS | Potency, µM (highest dose often 38.3 µM), inactives show top-dose activity change, negative = inhibition, hits mostly inhibitors | 330,000 compounds, 0.31% hits | AID 540303, 2011; active = well fitted inhibition curve with a large enough effect; inconclusive = small, poorly fitted or top-dose-only effect; inactive = no such curve, though single readings can be large or run the other way; tested in mouse RAW 264.7 cells; also: potency is read from the fitted curve at half-maximal effect; % is scaled to controls: 0 for no effect and ±100 for the full control effect; nearly all actives have a fitted effect of over 55% in size
GLP1R cytotox: qHTS of GLP-1 Receptor Inverse Agonists: Cytotox Screen. HEK293 cAMP-luciferase reporter cells, luminescence, 24 h. AID 624418, 2012. 410,000 compounds, 0.13% hits. Potency, µM (doses to about 38.3 µM), for inactives: at the highest dose activity change, negative = inhibition, usual class: inhibitors;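 also: loss of luciferase light is scored as toxicity; potency is read from the fitted curve at half-maximal effect; % is scaled to controls: 0 for no effect and ±100 for the full control effect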
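Luminescence readout: signal drop marks cytotoxicity. Plated cells grew 12 h at 37 °C, 5% CO2, received 23 nL compound for 24 h, then got luciferase reagent, read after 12 min at RT.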
CCT modulator: High-Throughput Screening for Modulators of Cytosolic Chaperonin Activity | 360,000 compounds, 0.3% hits | activity change, % (no concentration beside the values), hits read low | purified chaperonin ATPase assay, HTRF ADP detection, 30 min | AID 651819, 2012; in the data active = activity change below about -30%; also: % is scaled to controls: 0 for no effect and ±100 for the full control effect
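Enzyme 40 or 20 nM (batch-dependent) in Tris pH 7.4/KCl/MgCl2/DTT; cpd 76 uM single point; ATP 10 uM; 30 min 37 °C; Transcreener ADP HTRF detection, 30 min RT; ratio 665/615.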
Mm-Cpn inhibitor: Inhibitors of TCP-1 ring complex (TRiC) of Methanococcus maripaludis (MmCpn): qHTS. Chaperonin Mm-Cpn (Methanococcus maripaludis). purified Mm-Cpn ATPase, ADP Transcreener TR-FRET. Potency, µM (top dose mostly 76.9 µM), for the others: top-dose activity, negative = inhibition, actives largely listed as inhibitors. 330,000 compounds, 0.031% hits; also: potency is read from the fitted curve at half-maximal effect; % is scaled to controls: 0 for no effect and ±100 for the full control effect; nearly all actives have a fitted effect of over 80% in size
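TR-FRET (320 nm excitation; 590 and 665 nm emission) reports ADP made from 10 uM ATP by 25 nM enzyme; compounds were preincubated 10 min, reaction run 30 min, both at 37°C.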
An asterisk follows results filed as active. Unless noted, calls follow the shape of the dose curve; as a rule, active = well fitted curve in the direction sought with a large enough effect; inconclusive = small, poorly fitted or top-dose-only effect, or another doubt; inactive = no such curve, though single readings can be large; an effect the other way counts as inactive or inconclusive.

What do the screens show for `Cc1ccc(C2NC(c3ccc(C)cc3)C([N+](=O)[O-])C(C)(C)C2[N+](=O)[O-])cc1` (centres undefined)?
GLP-1R agonist: 1%; GLP1R inv ag: inconclusive; uPA surface inh: 5%; GLP1R cytotox: 45%; CCT modulator: -2; Mm-Cpn inhibitor: 0%

What do the screens show for `COC(=O)c1ccccc1NC(=O)c1noc2c1CC(C(C)(C)C)CC2` (centres undefined)?
GLP-1R agonist: -14%; GLP1R inv ag: 10%; GLP1R cytotox: 5%; CCT modulator: -81*; Mm-Cpn inhibitor: 1%

How did Cc1ccc(NC(=O)C2(C)CCN2C(=O)c2ccccc2CCc2ccccc2)cc1C (centres undefined) do in these assays?
GLP-1R agonist: 2%; GLP1R inv ag: 2.8µM*; GLP1R cytotox: -5%; CCT modulator: -6

How did O=C(CN1CCCCC1)N1c2ccccc2Oc2ccccc21 do in these assays?
GLP-1R agonist: 8%; GLP1R inv ag: inconclusive; uPA surface inh: -1%; GLP1R cytotox: -7%; CCT modulator: 1; Mm-Cpn inhibitor: 1%

Results for Cc1ccc(C(C)C)c(OCC(=O)Nc2ccc3c(c2)nc(CCN2CCCCC2)n3C)c1 ?
GLP-1R agonist: 17%; GLP1R inv ag: 8.9µM*; uPA surface inh: inconclusive; GLP1R cytotox: -16%; CCT modulator: -2; Mm-Cpn inhibitor: 0%

What do the screens show for `CC(C)CN(C(=O)CN1C(=O)NC2(CCc3ccccc32)C1=O)C1CCS(=O)(=O)C1` (centres undefined)?
GLP-1R agonist: -4%; GLP1R inv ag: 2%; uPA surface inh: 10%; GLP1R cytotox: -11%; CCT modulator: 0; Mm-Cpn inhibitor: -1%

Results for CC(C)N(CC#CCC(O)(c1ccccc1)c1ccccc1)CCO ?
GLP-1R agonist: -1%; GLP1R inv ag: 10µM*; uPA surface inh: 5%; GLP1R cytotox: -14%; CCT modulator: 2; Mm-Cpn inhibitor: 3%

How did O=C(O)c1sccc1NC(=O)c1c(Cl)cccc1Cl do in these assays?
GLP-1R agonist: 0%; GLP1R inv ag: 11%; uPA surface inh: 1%; GLP1R cytotox: 4%; CCT modulator: 0; Mm-Cpn inhibitor: 1%

What do the screens show for `O=C(Nc1ccccc1Cl)C1CCN(c2nc3ccccc3[nH]2)CC1`?
GLP1R inv ag: 2%; GLP1R cytotox: 0%

How did CCc1ccc(OCCNC(=O)c2ccccc2SCc2ccc(F)cc2)cc1 do in these assays?
GLP-1R agonist: -2%; GLP1R inv ag: 8.9µM*; uPA surface inh: 1%; GLP1R cytotox: -4%; CCT modulator: 0; Mm-Cpn inhibitor: 1%

How did Cc1c(C(=O)OCc2ccccc2)[nH]c2c1C(=O)CC(c1ccc(C(C)(C)C)cc1)C2 (centres undefined) do in these assays?
GLP1R inv ag: -2%; GLP1R cytotox: 3%

What do the screens show for `CC1(C)C([N+](=O)[O-])C(c2ccc(Cl)cc2)NC(c2ccc(Cl)cc2)C1[N+](=O)[O-]` (centres undefined)?
GLP-1R agonist: -5%; GLP1R inv ag: 10µM*; uPA surface inh: -6%; GLP1R cytotox: 38%; CCT modulator: 0; Mm-Cpn inhibitor: -1%

What do the screens show for `CCNC(=O)C1CCN(Cc2cc3ccccc3n2Cc2ccc(C)cc2)CC1`?
GLP1R inv ag: -9%; GLP1R cytotox: 8%

What do the screens show for `C=CC(=O)O`?
GLP-1R agonist: 5%

What do the screens show for `CC(C)c1ccc(NC2CCCN(C(=O)CCN3CCCO3)C2)cc1` (centres undefined)?
GLP-1R agonist: 2%; GLP1R inv ag: 1%; uPA surface inh: -2%; GLP1R cytotox: 14%; CCT modulator: 1; Mm-Cpn inhibitor: 1%

How did CCc1cc2c(COC(=O)c3cccc(NS(C)(=O)=O)c3)cc(=O)oc2cc1O do in these assays?
GLP-1R agonist: 7%; GLP1R inv ag: 4µM*; uPA surface inh: -3%; GLP1R cytotox: 180%; CCT modulator: -1; Mm-Cpn inhibitor: -4%

Results for CC(C)NC(=S)N=Nc1c(O)[nH]c2ccc([N+](=O)[O-])cc12 ?
GLP-1R agonist: 10%; GLP1R inv ag: inconclusive; uPA surface inh: -17%; GLP1R cytotox: 2.5µM*; CCT modulator: 1; Mm-Cpn inhibitor: -5%

Assay outcomes: PubChem, National Center for Advancing Translational Sciences (NCATS)
